Screening data (PubChem)
Shown are actives, neighbours in structure and some others; about 17% of the full set was active somewhere.
HT1080 IDH1KD tx: kills HT-1080 cells with IDH1 knockdown; Potency, µM (titrated, usually from 46.1 µM), actives largely listed as cytotoxic; HT-1080 IDH1 knockdown viability, ATP luminescence, 48 h; 360,000 compounds, 2% hits
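IDH1KD HT-1080 cells, 750/well, RPMI + 5% FBS; compound pinned after 2 h settling; 48 h, 37 °C; CellTiter-Glo luminescence; % activity normalised to DMSO and no-cell wells; curves fitted, classed by r2 and efficacy.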
HepG2 tox: kills HepG2 cells in TGF-b inhibitor counter-screen; HepG2 CAGA-GFP viability, ATP luminescence, 18 h; Potency, µM (top dose mostly 46.1 µM), actives largely listed as cytotoxic; 410,000 compounds, 0.76% hits; AID 588856
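HepG2 CAGA-GFP cells (1000/well, DMEM with 1% FBS) received compound, then TGF-beta at 500 pg/mL final, and were incubated 18 hours at 37 degrees C. Viability was read by CellTiter-Glo luminescence. Media-only wells were set as complete cell-killing and DMSO as no toxicity.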
TGFb inhibitor: inhibitors of TGF-b signaling. HepG2 CAGA-GFP TGF-b/SMAD3 reporter, GFP fluorescence, 18 h; TGF-beta stimulated, 500 pg/mL final. Potency, µM (highest dose often 46.1 µM), usual class: inhibitors. 410,000 compounds, 1.2% hits. AID 588855; note: nearly all actives have a fitted effect of over 65% in size
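Cell-based qHTS in HEPG2 carrying a CAGA-GFP Smad reporter; compounds added before 500 pg/mL final TGF-beta, 18 h incubation at 37 degrees C, GFP fluorescence quantified per cell by imaging cytometry.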
DT40 TDP1 CPT: growth inhibition of DT40 Tdp1-/-;hTDP1 cells with camptothecin (screen for TDP1 inhibitors); 420,000 compounds, 12% hits; Potency, µM (doses to about 46.2 µM), most hits filed as inhibitors; chicken DT40 Tdp1-/-;hTDP1 cells + 20 nM CPT, ATP luminescence, 48 h; note: nearly all actives have a fitted effect of over 55% in size
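Chicken DT40 Tdp1-/- cells complemented with human TDP1, 400 cells/well, exposed to compounds plus 20 nM camptothecin for at least 48 h at 37 C; viability read as ATP content by CellTiter-Glo luminescence.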
HT1080-NT tox: kills 2HG-producing HT-1080-NT fibrosarcoma cells | HT-1080-NT fibrosarcoma viability, CellTiter-Glo ATP luminescence, 48 h | Potency, µM (top dose mostly 46.1 µM), hits mostly cytotoxic | 360,000 compounds, 1.6% hits | AID 686970;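 note: NT is the 2HG producing partner of a matched IDH1 knockdown line; nearly all actives have a fitted effect of over 55% in size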
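Viability of the 2HG-overproducing fibrosarcoma line after 48 hours of compound exposure at 37 degrees C was determined by luminescence with CellTiter-Glo, and concentration-effect curves were then fitted and categorized.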
TDP1 cell noCPT: qHTS for Inhibitors of human tyrosyl-DNA phosphodiesterase 1 (TDP1): qHTS in cells in absence of CPT; DT40 Tdp1-/- hTDP1 cells, no CPT, ATP luminescence, 48 h; Potency, µM (doses to about 46.2 µM), most hits filed as inhibitors; 420,000 compounds, 15% hits; note: nearly all actives have a fitted effect of over 55% in size
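Compound effects on proliferation are scored in DT40 Tdp1-/-;hTDP1 cells in the absence of CPT. ATP levels (CellTiter-Glo luminescence) are recorded after a ≥48 hr, 37 °C incubation.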
Each line names hits and unclear results; the compound was inactive in the other large screens; ! = not active in a repeat. Calls come from the whole dose curve; as a rule, active = well fitted curve in the direction sought with a large enough effect; inconclusive = small, poorly fitted or top-dose-only effect, or another doubt; inactive = no such curve, though single readings can be large; an effect the other way counts as inactive or inconclusive.

Cc1cccc(N2C(=O)NC(=O)/C(=C/c3ccc([N+](=O)[O-])o3)C2=O)c1	DT40 TDP1 CPT inconclusive, TDP1 cell noCPT inconclusive
Cc1cccc(N2C(=O)NC(=O)/C(=C\C=C\c3ccco3)C2=O)c1	HT1080 IDH1KD tx inconclusive, TGFb inhibitor 8.9µM, DT40 TDP1 CPT 2.9µM, HT1080-NT tox inconclusive, TDP1 cell noCPT 8.2µM
CN(C)c1c([N+](=O)[O-])cc(N2C(=O)C=CC2=O)cc1[N+](=O)[O-]	DT40 TDP1 CPT 1.3µM, TDP1 cell noCPT 1.3µM
COc1ccc(NC(=O)c2cn(CCC#N)nc2-c2cccc([N+](=O)[O-])c2)cc1	none
COc1ccc(-c2nc3ccccc3n2OC(=O)N(C)C)cc1	none
COc1cc2[nH]c(=S)n(-c3ccccc3)c(=O)c2cc1OC	none
COc1ccc(C(CC(=O)c2ccc3c(c2)OCO3)c2c(O)c3ccccc3oc2=O)cc1OC (configuration not stated)	TDP1 cell noCPT 23µM
Cc1c(C(=O)N2CCC3(CC2)OCCO3)sc2ncnc(N3CCN(c4ccccn4)CC3)c12	DT40 TDP1 CPT 21µM, TDP1 cell noCPT 16µM
COc1cc2[nH]c(=O)n(-c3ccc(C)cc3)c(=O)c2cc1OC	none
COc1cc(C2c3cc(O)c(OC)cc3CC3C(=O)OCC32)ccc1O (configuration not stated)	none
C[C@H]1CC[C@]2(NC1)O[C@H]1C[C@H]3[C@@H]4CC[C@H]5C[C@@H](O)CC[C@]5(C)[C@H]4CC[C@]3(C)[C@H]1[C@@H]2C	TDP1 cell noCPT inconclusive (no result: HT1080 IDH1KD tx, HepG2 tox, TGFb inhibitor, HT1080-NT tox)
Cc1ccc(S(=O)(=O)N2CCCCC2)cc1NC(=O)CSc1ncnc2ccccc12	TGFb inhibitor inconclusive, DT40 TDP1 CPT 26µM, TDP1 cell noCPT 18µM
O=C1N(c2cccc(Cl)c2)C(c2cccnc2)N2CCCN12 (configuration not stated)	none
COc1cc2[nH]c(=O)n(Cc3ccc(C(=O)N4CCN(c5ccc(Cl)cc5)CC4)cc3)c(=O)c2cc1OC	TGFb inhibitor inconclusive, DT40 TDP1 CPT 3.3µM, TDP1 cell noCPT 2.9µM (no result: HT1080 IDH1KD tx, HT1080-NT tox)
O=C1CCC2(O)C3Cc4ccc(O)c5c4C2(CCN3Cc2ccoc2)C1O5 (configuration not stated)	none
COC(=O)C1=C(c2ccc(F)cc2F)C[C@@H]2CC[C@H]1N2C(=O)NC(C)C	none
NC1CC2CCCCC2CC1(O)c1ccccc1 (configuration not stated)	TDP1 cell noCPT inconclusive
C=C(C)[C@H]1CN[C@H](C(=O)O)[C@H]1CC(=O)O	DT40 TDP1 CPT inconclusive, HT1080-NT tox inconclusive, TDP1 cell noCPT 21µM!
Oc1ccc(O)c2c1C1(Cl)C(Cl)=C(Cl)C2(Cl)C1(Cl)Cl	HT1080 IDH1KD tx 23µM, TGFb inhibitor inconclusive, DT40 TDP1 CPT 23µM, HT1080-NT tox inconclusive, TDP1 cell noCPT 16µM
CC(=O)C1=C(O)C2(C)c3c(O)c(C)c(O)c(C(C)=O)c3OC2CC1=O (configuration not stated)	TGFb inhibitor inconclusive, DT40 TDP1 CPT inconclusive, HT1080-NT tox inconclusive, TDP1 cell noCPT 23µM
Cc1ccc(-n2sc3ccccc3c2=O)cc1	HT1080 IDH1KD tx inconclusive, TGFb inhibitor inconclusive, DT40 TDP1 CPT 2.9µM, HT1080-NT tox inconclusive, TDP1 cell noCPT 3.3µM
O=C(CCCCCn1c(=S)[nH]c2ccccc2c1=O)N1CCC2(CC1)OCCO2	none
